Source: PubChem BioAssay AID1159580 (chemical genetic matrix, 2015)
The whole screen tested about 5,500 compounds, of which about 2,000 (36%) were called active. About 18% were inconclusive and are not listed. Rule as the data show it: active = normalized growth mostly below about 0.91 (no sharp cut-off); inconclusive = no clear call, values can overlap the other calls; inactive = mostly above about 0.92. The list shows a part of the results.

Assay: chemical genetic growth profiling, strain panel (AID 1159580);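 also: tested at 20 µM; growth read once vehicle control cultures reached saturation at 30 °C; 1 = growth at the plate median or of vehicle wells; lower values mean less growth of the strain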
Settings: growth OD
[1] = S. cerevisiae deletion strains, locus YAL013W, strain DEP1, active compounds read low
[2] = S. cerevisiae deletion strains, locus YBR229C, strain ROT2, active compounds read low
[3] = S. cerevisiae deletion strains, locus YDL101C, strain DUN1, active compounds read low
[4] = S. cerevisiae deletion strains, locus YDR150W, strain NUM1, active compounds read low
[5] = S. cerevisiae deletion strains, locus YEL061C, strain CIN8, active compounds read low
[6] = S. cerevisiae deletion strains, locus YGR078C, strain PAC10, active compounds read low
[7] = S. cerevisiae deletion strains, locus YHR030C, strain SLT2, active compounds read low
[8] = S. cerevisiae deletion strains, locus YHR087W, strain rtc3, active compounds read low
[9] = S. cerevisiae deletion strains, locus YJR043C, strain POL32, active compounds read low
[10] = S. cerevisiae deletion strains, locus YJR075W, strain HOC1, active compounds read low
[11] = S. cerevisiae deletion strains, locus YKL190W, strain CNB1, active compounds read low
[12] = S. cerevisiae deletion strains, locus YLR039C, strain RIC1, active compounds read low
[13] = S. cerevisiae deletion strains, locus YLR058C, strain SHM2 (second series), active compounds read low
[14] = S. cerevisiae deletion strains, locus YLR085C, strain ARP6, active compounds read low
[15] = S. cerevisiae deletion strains, locus YLR262C, strain YPT6, active compounds read low
[16] = S. cerevisiae deletion strains, locus YML094W, strain GIM5, active compounds read low
[17] = S. cerevisiae deletion strains, locus YMR219W, strain ESC1, active compounds read low
[18] = S. cerevisiae deletion strains, locus YMR263W, strain SAP30, active compounds read low
[19] = S. cerevisiae deletion strains, locus YNL153C, strain GIM3, active compounds read low
[20] = S. cerevisiae deletion strains, locus YNL298W, strain CLA4 (second series), active compounds read low
[21] = S. cerevisiae deletion strains, locus YNL322C, strain KRE1, active compounds read low
[22] = S. cerevisiae deletion strains, locus YNR030W, strain Alg12, active compounds read low
[23] = S. cerevisiae deletion strains, locus YPL055C, strain LGE1, active compounds read low
[24] = S. cerevisiae deletion strains, locus YPL241C, strain CIN2, active compounds read low
[25] = S. cerevisiae deletion strains, locus YPR135W, strain CTF4, active compounds read low

Measured: normalized growth

NNC(=S)Nc1ccc2c(c1)OCCO2
active: [22] 0.806
inactive: [1] 1.01 | [2] 1.01 | [3] 1.01 | S. cerevisiae deletion strains, locus YDL134C, strain PPH21, active compounds read low 1.01 | [4] 0.956 | [5] 0.983 | [6] 0.991 | S. cerevisiae deletion strains, locus YGR229C, strain SMI1, active compounds read low 0.986 | [7] 1.02 | [8] 1.05 | [9] 1 | [10] 1.05 | [11] 0.99 | [12] 0.983 | [13] 1.01 | [14] 0.939 | [15] 1.01 | [16] 0.944 | [17] 1.02 | [18] 0.996 | S. cerevisiae deletion strains, locus YMR307W, strain GAS1, active compounds read low 0.954 | S. cerevisiae deletion strains, locus YNL128W, strain TEP1, active compounds read low 0.976 | [19] 0.994 | [20] 0.992 | [21] 1.02 | [23] 0.967 | [24] 1.1 | [25] 0.823

NC(N)=NC(N)=Nc1ccc2c(c1)OCCO2
inactive: [1] 0.987 | [2] 1.01 | [3] 1.01 | [4] 0.918 | [5] 0.995 | [6] 0.99 | [7] 0.983 | [8] 1.01 | [9] 0.989 | [10] 0.993 | [11] 0.994 | [12] 1 | [13] 0.994 | [14] 0.963 | [15] 0.998 | [16] 1.06 | [17] 0.996 | [18] 0.943 | [19] 1.01 | [20] 0.993 | [21] 1 | [22] 0.995 | S. cerevisiae deletion strains, locus YOL006C, strain TOP1, active compounds read low 1.03 | [23] 0.993 | [24] 0.927 | [25] 1.01 | S. cerevisiae strains, strain wild type, active compounds read low 0.995

CC(C)C[C@@H](CN)CC(=O)O
inactive: S. cerevisiae deletion strains, locus YAL021C, strain ccr4, active compounds read low 1.04 | S. cerevisiae deletion strains, locus YAL026C, strain drs2, active compounds read low 1.03 | S. cerevisiae deletion strains, locus YAL030W, strain snc1, active compounds read low 1.02 | S. cerevisiae deletion strains, locus YBL061C, strain skt5, active compounds read low 1.01 | S. cerevisiae deletion strains, locus YBR009C, strain hhf1, active compounds read low 1 | S. cerevisiae deletion strains, locus YBR023C, strain chs3, active compounds read low 1.02 | S. cerevisiae deletion strains, locus YBR171W, strain sec66, active compounds read low 1.02 | S. cerevisiae deletion strains, locus YBR231C, strain swc5, active compounds read low 0.994 | S. cerevisiae deletion strains, locus YBR279W, strain paf1, active compounds read low 1.02 | S. cerevisiae deletion strains, locus YCL011C, strain gbp2, active compounds read low 1.03 | S. cerevisiae deletion strains, locus YCL016C, strain dcc1, active compounds read low 1.04 | S. cerevisiae deletion strains, locus YCL061C, strain MRC1, active compounds read low 1.02 | S. cerevisiae deletion strains, locus YCL069W, strain vba3, active compounds read low 1.04 | S. cerevisiae deletion strains, locus YCR088W, strain abp1, active compounds read low 1.02 | S. cerevisiae deletion strains, locus YDL005C, strain med2, active compounds read low 1.02 | S. cerevisiae deletion strains, locus YDL040C, strain nat1, active compounds read low 1.01 | S. cerevisiae deletion strains, locus YDR001C, strain nth1, active compounds read low 1.01 | S. cerevisiae deletion strains, locus YDR069C, strain doa4, active compounds read low 1.01 | S. cerevisiae deletion strains, locus YDR137W, strain rgp1, active compounds read low 1.06 | S. cerevisiae deletion strains, locus YDR159W, strain sac3, active compounds read low 0.965 | S. cerevisiae deletion strains, locus YDR195W, strain ref2 0.977 | S. cerevisiae deletion strains, locus YDR297W, strain sur2, active compounds read low 1.01 | S. cerevisiae deletion strains, locus YDR334W, strain swr1, active compounds read low 1.02 | S. cerevisiae deletion strains, locus YDR335W, strain msn5, active compounds read low 1.04 | S. cerevisiae deletion strains, locus YDR392W, strain spt3, active compounds read low 0.954 | S. cerevisiae deletion strains, locus YEL003W, strain gim4, active compounds read low 1.01 | S. cerevisiae deletion strains, locus YEL037C, strain rad23, active compounds read low 1.01 | S. cerevisiae deletion strains, locus YEL061C, strain CIN8 (second series), active compounds read low 1.01 | S. cerevisiae deletion strains, locus YER015W, strain faa2, active compounds read low 1 | S. cerevisiae deletion strains, locus YER016W, strain bim1, active compounds read low 1.04 | S. cerevisiae deletion strains, locus YER111C, strain swi4, active compounds read low 1.02 | S. cerevisiae deletion strains, locus YER155C, strain BEM2 (second series), active compounds read low 1 | S. cerevisiae deletion strains, locus YFR010W, strain ubp6, active compounds read low 1.01 | S. cerevisiae deletion strains, locus YGL167C, strain pmr1, active compounds read low 1.02 | S. cerevisiae deletion strains, locus YGL173C, strain kem1, active compounds read low 1.01 | S. cerevisiae deletion strains, locus YGL227W, strain vid30, active compounds read low 1.01 | S. cerevisiae deletion strains, locus YGL240W, strain doc1, active compounds read low 1 | S. cerevisiae deletion strains, locus YGL253W, strain hxk2, active compounds read low 1.02 | S. cerevisiae deletion strains, locus YHR013C, strain ard1, active compounds read low 1.05 | S. cerevisiae deletion strains, locus YHR027C, strain rpn1, active compounds read low 1.01 | [7] 1.09 | S. cerevisiae deletion strains, locus YHR079C, strain IRE1, active compounds read low 0.981 | S. cerevisiae deletion strains, locus YHR142W, strain chs7, active compounds read low 1.03 | S. cerevisiae deletion strains, locus YJL092W, strain hpr5, active compounds read low 1.01 | S. cerevisiae deletion strains, locus YJL095W, strain BCK1 (second series), active compounds read low 1.02 | S. cerevisiae deletion strains, locus YJL095W, strain BCK1, active compounds read low 0.989 | S. cerevisiae deletion strains, locus YJL115W, strain asf1, active compounds read low 1.03 | S. cerevisiae deletion strains, locus YJL129C, strain trk1, active compounds read low 1.03 | S. cerevisiae deletion strains, locus YJL154C, strain vps35, active compounds read low 1.02 | S. cerevisiae deletion strains, locus YJL164C, strain tpk1, active compounds read low 1 | S. cerevisiae deletion strains, locus YJL166W, strain qcr8, active compounds read low 1.01 | S. cerevisiae deletion strains, locus YJL187C, strain SWE1, active compounds read low 1.01 | S. cerevisiae deletion strains, locus YJR066W, strain TOR1, active compounds read low 0.959 | S. cerevisiae deletion strains, locus YKL160W, strain elf1, active compounds read low 1.04 | S. cerevisiae deletion strains, locus YKR026C, strain gcn3, active compounds read low 1.01 | S. cerevisiae deletion strains, locus YKR091W, strain srl3, active compounds read low 1.01 | S. cerevisiae deletion strains, locus YLL001W, strain dnm1, active compounds read low 0.995 | S. cerevisiae deletion strains, locus YLL026W, active compounds read low 1.01 | S. cerevisiae deletion strains, locus YLL041C, strain sdh2, active compounds read low 1.03 | S. cerevisiae deletion strains, locus YLR027C, strain aat2, active compounds read low 1.02 | S. cerevisiae deletion strains, locus YLR113W, strain HOG1, active compounds read low 0.992 | S. cerevisiae deletion strains, locus YLR221C, strain rsa3, active compounds read low 0.998 | S. cerevisiae deletion strains, locus YLR258W, strain gsy2, active compounds read low 1.04 | S. cerevisiae deletion strains, locus YLR262C, strain YPT6 (second series), active compounds read low 1.02 | S. cerevisiae deletion strains, locus YLR320W, strain mms22, active compounds read low 0.981 | S. cerevisiae deletion strains, locus YLR342W, strain FKS1, active compounds read low 1.04 | S. cerevisiae deletion strains, locus YLR357W, strain rsc2, active compounds read low 0.987 | S. cerevisiae deletion strains, locus YLR370C, strain arc18, active compounds read low 1.03 | S. cerevisiae deletion strains, locus YLR384C, strain iki3, active compounds read low 1.02 | S. cerevisiae deletion strains, locus YML120C, strain ndi1, active compounds read low 1.01 | S. cerevisiae deletion strains, locus YMR058W, strain fet3, active compounds read low 1.02 | S. cerevisiae deletion strains, locus YMR125W, strain sto1, active compounds read low 1.02 | S. cerevisiae deletion strains, locus YMR129W, active compounds read low 1.02 | S. cerevisiae deletion strains, locus YMR205C, strain PFK2, active compounds read low 0.993 | S. cerevisiae deletion strains, locus YMR231W, strain pep5, active compounds read low 1.01 | S. cerevisiae deletion strains, locus YNL071W, strain lat1, active compounds read low 1.02 | S. cerevisiae deletion strains, locus YNL183C, strain NPR1, active compounds read low 0.923 | S. cerevisiae deletion strains, locus YNL209W, strain ssb2, active compounds read low 1.01 | S. cerevisiae deletion strains, locus YNL248C, strain rpa49, active compounds read low 1.01 | S. cerevisiae deletion strains, locus YNL322C, strain KRE1 (second series), active compounds read low 1.02 | S. cerevisiae deletion strains, locus YNR049C, strain mso1, active compounds read low 1.01 | S. cerevisiae deletion strains, locus YOR001W, strain rrp6, active compounds read low 1.01 | S. cerevisiae deletion strains, locus YOR070C, strain gyp1, active compounds read low 1.02 | S. cerevisiae deletion strains, locus YOR080W, strain dia2, active compounds read low 1.03 | S. cerevisiae deletion strains, locus YOR083W, strain WHI5, active compounds read low 0.974 | S. cerevisiae deletion strains, locus YOR106W, strain vam3, active compounds read low 1.03 | S. cerevisiae deletion strains, locus YOR231W, strain MKK1, active compounds read low 0.982 | S. cerevisiae deletion strains, locus YOR265W, strain rbl2, active compounds read low 0.999 | S. cerevisiae deletion strains, locus YOR270C, strain vph1, active compounds read low 1.12 | S. cerevisiae deletion strains, locus YOR290C, strain snf2, active compounds read low 1.06 | S. cerevisiae deletion strains, locus YPL051W, strain arl3, active compounds read low 1.04 | S. cerevisiae deletion strains, locus YPL078C, strain atp4, active compounds read low 1.04 | S. cerevisiae deletion strains, locus YPL106C, strain sse1, active compounds read low 1.02 | S. cerevisiae deletion strains, locus YPL240C, strain hsp82, active compounds read low 1.02 | S. cerevisiae deletion strains, locus YPL256C, strain CLN2, active compounds read low 0.984
